Results reported in PubChem BioAssay (NCATS).
Where “and” joins values, the source holds several entries; their conditions need not be identical. Identical values can stand only once. Results filed as inconclusive are left out. Calls of active or inactive are those of the source. Unless noted, calls follow the shape of the dose curve; as a rule, active = well fitted curve in the direction sought with a large enough effect; inconclusive = small, poorly fitted or top-dose-only effect, or another doubt; inactive = no such curve, though single readings can be large; an effect the other way counts as inactive or inconclusive.

Experiments:
[1] = Validation qHTS assay for inhibitors of Activation Induced Cytidine Deaminase (AID): UDG Counterscreen signal (AID 1347427); details: biochemical UDG counterscreen, fluorescence signal; series mostly up to 115 µM
Procedure, shortened: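 Fluorescence at 560 nm excitation, 665 nm emission reports UDG signal after 250 mM NaOH (2x) addition and 30 min. Enzymes (AID 1 uM, UDG 2 U/mL, at 4/3x) preincubated 10 min with compound, then 4 h with 4x 250 nM DJC20/DJC23 substrate at room temperature.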

[2] = biological target: Single-stranded DNA cytosine deaminase (Homo sapiens) (UniProt Q9GZX7); assay: Validation qHTS assay for inhibitors of Activation Induced Cytidine Deaminase (AID): AID signal (AID 1347429); details: Recombinant AID, FRET ssDNA deamination with UDG, fluorescence; series mostly up to 115 µM
Procedure, shortened: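 Compounds (up to 114 uM final) are tested against AID plus UDG using DJC20/DJC23 FRET substrate. Reactions incubate 4 hr at room temperature, receive NaOH for 30 min, and are read at Ex 540/Em 590 nm.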

[3] = Primary qHTS for inhibitors of La Crosse Virus (LACV) - induced cell death in SH-SY5Y cells (AID 1508616); details: SH-SY5Y LACV cytopathicity rescue, ATP luminescence, 6 d; series mostly up to 4.29 µM;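 also: top concentration of the series differs between compounds; higher means more rescue of cells from virus-induced death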
Procedure, shortened: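 Screening measures cell viability in LACV-infected SH-SY5Y cultures. Compound was added before virus (0.01 MOI), and ATP was detected by luminescence 6 days later.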

[4] = biological target: Calcium and integrin-binding protein 1 (Homo sapiens) (UniProt Q99828); assay: Primary qHTS for Identification of Calcium Integrin Binding Protein 1 (CIB1) Competitor (AID 1508620); details: CIB1-GST / FITC-alphaIIb peptide fluorescence polarization; series mostly up to 57.7 µM;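 also: GST tagged CIB1 binding a fluorescein labelled alphaIIb integrin peptide tracer; top concentration of the series differs between compounds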
Procedure, shortened: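 Fluorescence polarization competition: GST-tagged CIB1 (1 uM final) preincubated with compound 15 min at room temperature, then FITC-labelled alphaIIb peptide (100 nM final) added. After 15 min at room temperature, polarization read at Ex 480/Em 540.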

[5] = A High-Content qHTS Against Drug Library for the Identification of Small Molecules that Inhibit DYT1 Early Onset Primary Dystonia-Associated Cell Pathology (AID 1645839; calls by dose curve); details: HEK293 Flp-In EGFP-delE TorsinA, punctate imaging, 48 h; series mostly up to 46.1 µM
Procedure, shortened: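 Cells were seeded and left for 24 h, then dosed with compound alongside tetracycline induction of mutant EGFP-TorsinA. They were incubated for 48 h, fixed in 4% paraformaldehyde, permeabilized and imaged for mislocalization (%pathology) and cell count.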

[6] = biological target: Cytochrome P450 2D6 (Homo sapiens) (UniProt P10635); assay: Cytochrome P450 family 2 subfamily D member 6 (CYP2D6) small molecule antagonists: luciferase biochemical (cell-free) qHTS assay (AID 1645840; active = well fitted curve in the direction sought with a large enough effect in the repeat runs; an effect the other way counts as inactive or inconclusive; also: nearly all actives have a fitted effect of over 55% in size; also: potency is read from the fitted curve at half-maximal effect); details: P450-Glo CYP2D6 enzyme, luciferin luminescence, 1 h; series mostly up to 57.4 µM
Procedure, shortened: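 P450-Glo CYP2D6 system: proluciferin substrate converted by enzyme to luciferin, read by luminescence proportional to activity. Enzyme-substrate mix with compound 10 min at room temperature, then NADPH regeneration 1 h before detection reagent.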

[7] = biological target: Papain (Carica papaya) (UniProt P00784); assay: Primary qHTS assay for inhibitors of the protease papain (AID 1645873); details: papain Z-FR-AMC cleavage, AMC fluorescence; series mostly up to 49.8 µM;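 also: papain turnover of Z-FR-AMC read as the AMC fluorescence gain over 10 min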
[8] = biological target: Calcium and integrin-binding protein 1 (Homo sapiens) (UniProt Q99828); assay: Validation qHTS for Identification of Calcium Integrin Binding protein 1 (CIB1) Competitor (AID 1508618); details: CIB1-GST / FITC-alphaIIb peptide fluorescence polarization; series mostly up to 114 µM
Procedure, shortened: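 CIB1-GST (1 uM final) incubated 15 min at room temperature with compounds (up to 114 uM), then FITC-labelled alphaIIb peptide (100 nM) added. FP read (Ex 480/Em 540) after 15 min, pH 7.4 buffer containing 5 mM CaCl2.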

[9] = Primary qHTS for small molecule stabilizers of the endoplasmic reticulum resident proteome: Secreted ER Calcium Modulated Protein (SERCaMP) assay (AID 1508630); details: SH-SY5Y GLuc-SERCaMP (Gaussia luciferase released on ER calcium loss) secretion, thapsigargin, luminescence; series mostly up to 38.4 µM
Procedure, shortened: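 The SH-SY5Y reporter protocol was run at 3 concentrations up to 38.3 uM (primary) or 11 concentrations (follow-up): 16 h compound, 100 nM thapsigargin for 4 h, then extracellular luciferase luminescence.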

[10] = biological target: Cytochrome P450 2C9 (Homo sapiens) (UniProt P11712); assay: Cytochrome P450 family 2 subfamily C member 9 (CYP2C9) small molecule antagonists: luciferase biochemical (cell-free) qHTS assay (AID 1645842; active = well fitted curve in the direction sought with a large enough effect in the repeat runs; an effect the other way counts as inactive or inconclusive; also: nearly all actives have a fitted effect of over 55% in size; also: potency is read from the fitted curve at half-maximal effect); details: P450-Glo CYP2C9 enzyme assay, luciferin luminescence; series mostly up to 57.4 µM
Procedure, shortened: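 P450-Glo CYP2C9 system: proluciferin substrate with enzyme in mix containing 0.4% BSA, 10 min at room temperature, then NADPH regeneration solution added and incubated 1 h at 37C. Detection reagent stopped reaction; luminescence read after 20 min as RLU.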

[11] = Primary qHTS for inhibitors of nuclear receptor binding SET domain protein 2 (NSD2) in an isogenic RCH-ACV NSD2 p.E1099K mutant (9B) (AID 1645876); details: RCH-ACV NSD2 E1099K (9B) viability, CellTiter-Glo, 72 h; series mostly up to 44.9 µM; also: nearly all actives have a fitted effect of over 70% in size; also: potency is read from the fitted curve at half-maximal effect
[12] = Primary qHTS for inhibitors of nuclear receptor binding SET domain protein 2 (NSD2) in an RCH-ACV wild type WT cells (2C) (AID 1645877); details: RCH-ACV (leukaemia line) NSD2 WT (2C) viability, CellTiter-Glo, 72 h; series mostly up to 44.9 µM; also: nearly all actives have a fitted effect of over 70% in size; also: potency is read from the fitted curve at half-maximal effect
[13] = biological target: Calcium and integrin-binding protein 1 (Homo sapiens) (UniProt Q99828); assay: Confirmatory qHTS for Identification of Calcium Integrin Binding Protein 1 (CIB1) Competitor (AID 1508617); details: CIB1 binding competition assay, biochemical qHTS; series mostly up to 114 µM; also: nearly all actives have a fitted effect of over 65% in size
Procedure, shortened: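 Compounds at up to 114 uM final met 1 uM GST-tagged CIB1 for 15 min at room temperature (HEPES pH 7.4, 5 mM CaCl2). FITC-labelled alphaIIb peptide, 100 nM, added; polarization read after 15 min more.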

[14] = biological target: N-terminal Xaa-Pro-Lys N-methyltransferase 1 (Homo sapiens) (UniProt Q9BV86); assay: Confirmatory qHTS for Inhibitors of N-terminal methyltransferase 1 (NTMT1): MTaseGlo Assay (AID 1645874); details: NTMT1 enzyme, MTase-Glo SAH luminescence; series mostly up to 100 µM; also: potency is read from the fitted curve at half-maximal effect; nearly all actives have a fitted effect of over 65% in size
Procedure, shortened: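 MTase-Glo luminescence measured SAH formed by 125 nM NTMT1 from 100 uM SAM and 1 uM SPKRIA peptide over 30 min at room temperature, following 15 min compound preincubation. Percent inhibition against no-enzyme and DMSO controls gave 4-parameter Hill fits.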

Measured: Potency

Calcium and integrin-binding protein 1 (Homo sapiens), sequence (Q99828 whole entry, looked up): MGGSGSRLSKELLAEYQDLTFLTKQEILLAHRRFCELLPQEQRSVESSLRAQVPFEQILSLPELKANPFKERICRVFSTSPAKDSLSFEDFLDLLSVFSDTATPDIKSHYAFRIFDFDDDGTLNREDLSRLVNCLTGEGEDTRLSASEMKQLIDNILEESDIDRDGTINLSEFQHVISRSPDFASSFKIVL
Cytochrome P450 2C9 (Homo sapiens), sequence (P11712 whole entry, looked up): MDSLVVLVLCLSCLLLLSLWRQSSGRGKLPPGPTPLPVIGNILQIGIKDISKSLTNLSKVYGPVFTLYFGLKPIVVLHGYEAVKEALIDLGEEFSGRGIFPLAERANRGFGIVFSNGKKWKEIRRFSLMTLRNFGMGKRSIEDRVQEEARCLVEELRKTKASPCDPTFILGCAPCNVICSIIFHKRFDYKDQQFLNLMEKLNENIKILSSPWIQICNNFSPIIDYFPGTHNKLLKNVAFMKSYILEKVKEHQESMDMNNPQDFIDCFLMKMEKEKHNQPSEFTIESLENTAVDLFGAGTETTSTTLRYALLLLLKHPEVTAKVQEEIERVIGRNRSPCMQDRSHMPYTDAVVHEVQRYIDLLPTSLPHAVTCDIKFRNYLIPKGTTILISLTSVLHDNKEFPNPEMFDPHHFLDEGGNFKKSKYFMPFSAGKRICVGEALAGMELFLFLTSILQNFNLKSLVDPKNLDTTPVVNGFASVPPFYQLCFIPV
Cytochrome P450 2D6 (Homo sapiens), sequence (P10635 whole entry, looked up): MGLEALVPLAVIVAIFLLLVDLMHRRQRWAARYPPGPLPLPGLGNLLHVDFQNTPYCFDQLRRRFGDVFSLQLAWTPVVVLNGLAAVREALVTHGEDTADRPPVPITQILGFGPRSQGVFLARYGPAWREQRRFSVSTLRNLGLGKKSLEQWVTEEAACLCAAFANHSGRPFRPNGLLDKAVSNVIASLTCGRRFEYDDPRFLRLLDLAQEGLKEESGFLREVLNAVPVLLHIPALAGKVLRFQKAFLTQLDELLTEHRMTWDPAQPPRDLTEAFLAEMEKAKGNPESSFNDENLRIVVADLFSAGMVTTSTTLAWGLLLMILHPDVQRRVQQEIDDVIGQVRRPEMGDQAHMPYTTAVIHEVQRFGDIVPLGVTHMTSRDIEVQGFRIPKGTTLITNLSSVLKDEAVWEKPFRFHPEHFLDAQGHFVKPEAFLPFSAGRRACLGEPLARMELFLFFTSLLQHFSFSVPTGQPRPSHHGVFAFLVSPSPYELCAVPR
Papain (Carica papaya), sequence (P00784 whole entry, looked up): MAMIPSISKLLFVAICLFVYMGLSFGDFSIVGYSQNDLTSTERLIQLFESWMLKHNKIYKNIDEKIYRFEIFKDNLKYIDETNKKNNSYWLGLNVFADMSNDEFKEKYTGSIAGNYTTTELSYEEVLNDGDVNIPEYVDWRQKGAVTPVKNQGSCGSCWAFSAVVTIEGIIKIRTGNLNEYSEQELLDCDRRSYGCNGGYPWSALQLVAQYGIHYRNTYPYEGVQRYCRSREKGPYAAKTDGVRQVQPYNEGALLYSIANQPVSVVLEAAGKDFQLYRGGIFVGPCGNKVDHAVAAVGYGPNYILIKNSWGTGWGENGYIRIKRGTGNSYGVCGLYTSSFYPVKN
Single-stranded DNA cytosine deaminase (Homo sapiens), sequence (Q9GZX7 whole entry, looked up): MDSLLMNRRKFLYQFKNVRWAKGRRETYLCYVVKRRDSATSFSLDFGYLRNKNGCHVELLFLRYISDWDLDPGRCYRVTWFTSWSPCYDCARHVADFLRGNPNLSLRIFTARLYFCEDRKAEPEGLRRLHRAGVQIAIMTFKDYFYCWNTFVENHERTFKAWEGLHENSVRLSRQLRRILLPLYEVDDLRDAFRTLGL
N-terminal Xaa-Pro-Lys N-methyltransferase 1 (Homo sapiens), sequence (Q9BV86 whole entry, looked up): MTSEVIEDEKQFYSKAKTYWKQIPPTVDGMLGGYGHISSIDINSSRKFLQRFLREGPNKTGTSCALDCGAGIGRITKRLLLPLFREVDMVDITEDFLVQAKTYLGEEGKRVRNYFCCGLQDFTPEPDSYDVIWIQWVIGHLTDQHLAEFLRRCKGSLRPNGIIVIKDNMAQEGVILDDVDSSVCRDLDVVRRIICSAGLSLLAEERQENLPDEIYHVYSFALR

CCn1cc(C(=O)O)c(=O)c2ccc(C)nc21
inactive: [1] | [2] | [3] | [4] | [5] | [6] | [7]

O=C(NCCN1CCOCC1)c1ccc(Cl)cc1
active: [6] 9.77 µM
not listed: [4] | [13] | [14]
inactive: all other assays above

C[N+](C)(C)CCCCCC[N+](C)(C)C
not listed: [6] | [12] | [13] | [14]
inactive: all other assays above

CCN1CCC[C@H]1CNC(=O)c1cc(S(N)(=O)=O)ccc1OC
not listed: [6] | [12] | [13] | [14]
inactive: all other assays above

CC(C)OC(=O)C(C)(C)Oc1ccc(C(=O)c2ccc(Cl)cc2)cc1
active: [10] 2.45 µM
inactive: [1] | [2] | [9] | [5] | [7] | [11] | [12]

O=c1cc(-c2ccc(O)cc2)oc2cc(O)cc(O)c12
active: [6] 12 µM | [10] 21.3 µM | [11] 5.9 µM | [12] 4.68 µM
not listed: [5] | [13] | [14]
inactive: all other assays above

CCCCC1C(=O)N(c2ccccc2)N(c2ccccc2)C1=O
active: [10] 8.71 µM
not listed: [4] | [6] | [8] | [13] | [14]
inactive: all other assays above

OC[C@@H](O)[C@H](O)[C@H](O)[C@@H](O)CO
inactive: [3] | [4] | [9] | [5] | [6] | [10] | [11] | [12]

Cc1c(O)cccc1C(=O)N[C@@H](CSc1ccccc1)[C@H](O)CN1C[C@H]2CCCC[C@@H]2C[C@@H]1C(=O)NC(C)(C)C
inactive: [4]

O=C(O)Cc1cccc2ccccc12
inactive: [3] | [4] | [5] | [10] | [11] | [12]

CC[C@H]1OC(=O)[C@H](C)C(=O)[C@H](C)[C@@H](O[C@H]2O[C@H](C)C[C@H](N(C)C)[C@@H]2O)[C@](C)(OC)C[C@@H](C)C(=O)[C@H](C)[C@H]2N(CCCCn3cnc(-c4cccnc4)c3)C(=O)O[C@]12C
inactive: [4]

COc1cc(O)c2c(c1)C(=O)c1cc(C)cc(O)c1C2=O
inactive: [4]

CC[C@]1(O)C[C@@H]2CN(CCc3c([nH]c4ccccc34)[C@@](C(=O)OC)(c3cc4c(cc3OC)N(C)[C@H]3[C@@](O)(C(=O)OC)[C@H](OC(C)=O)[C@]5(CC)C=CCN6CC[C@]43[C@@H]65)C2)C1
inactive: [3] | [4] | [9] | [5] | [10]
active: [11] 33.5 nM and 84.1 nM and 57.8 nM

CN(C)c1cc(NC(=O)CNC(C)(C)C)c(O)c2c1C[C@@H]1C[C@H]3[C@H](N(C)C)C(=O)C(C(N)=O)=C(O)[C@@]3(O)C(=O)C1=C2O
inactive: [3] | [4] | [5] | [10]

O=C(O)c1c(Cl)c(Cl)c(Cl)c(Cl)c1-c1c2cc(I)c(=O)c(I)c-2oc2c(I)c(O)c(I)cc12
inactive: [13] | [9]
active: [10] 10.7 µM | [14] 9.55 µM | [12] 9.34 µM

COc1ccc(Cc2ccc(NC(N)=O)cc2)cc1-c1cccc(Cl)c1
inactive: [4]

C[C@]12CC[C@@H]3c4ccc(O)cc4C[C@@H](CCCCCCCCCS(=O)CCCC(F)(F)C(F)(F)F)[C@H]3[C@H]1CC[C@H]2O (stereo not given in full)
inactive: [4]

CO[C@H]1C[C@@H]2CC[C@@H](C)[C@@](O)(O2)C(=O)C(=O)N2CCCC[C@@H]2C(=O)O[C@H]([C@H](C)C[C@@H]2CC[C@H](OP(C)(C)=O)[C@H](OC)C2)CC(=O)[C@H](C)C=C(C)[C@@H](O)[C@@H](OC)C(=O)[C@H](C)C[C@H](C)C=CC=CC=C1C
inactive: [4]

NC1=N[C@@]2(c3cc(NC(=O)c4ccc(F)cn4)ccc3F)COC[C@@H]2CS1
inactive: [4]

N#C[C@H]1C[C@H]2C[C@@H]2N1C(=O)[C@@H](N)C12CC3CC(CC(O)(C3)C1)C2
inactive: [3] | [9] | [5] | [6] | [10] | [12]

C[C@@H](O)[C@H]1C(=O)N2C(C(=O)O)=C(S[C@@H]3CN[C@H](C(=O)N(C)C)C3)[C@H](C)[C@H]12
inactive: [3] | [4] | [5] | [10] | [11] | [12]

CC(=O)Oc1cc2c(s1)CCN(C(C(=O)C1CC1)c1ccccc1F)C2 (stereo not given)
inactive: [3] | [4] | [9] | [11] | [12]
active: [10] 4.36 µM and 4.25 µM
